Screens (PubChem BioAssay)
An excerpt weighted towards active compounds, which were near 3.3% of everything screened.
FAK blocker: inhibitors of human focal adhesion kinase; inhibition, %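 (tested at 7 µM)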; AID 727; 0.84% of 97,000 active; Q05397; biochemical FAK kinase activity assay; in the data active = inhibition above about 19%
ERa SRC1 inh: blocks coactivator binding to human estrogen receptor alpha; TR-FRET ER-alpha LBD / SRC-1 peptide, estradiol-bound; P03372; inhibition, % at 25.6 µM; 1.7% of 86,000 active; in the data active = inhibition above about 50%
Smad3 FoxH1 inh: inhibitors of human Smad3 transcription factor binding; P84022; TR-FRET Smad3/Dy647-FoxH1 peptide binding, europium anti-His; inhibition, % at 25 µM; 0.29% of 88,000 active;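 active = compounds that reduce the energy-transfer binding signal between the protein and its labelled peptide by more than half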
ERb coact inh: blocks coactivator binding to human estrogen receptor beta | 1.3% of 86,000 active | inhibition, % at 25.6 µM | TR-FRET ER-beta LBD / SRC1-Cy5 peptide binding; receptor agonist-loaded with 1 µM estradiol | AID 633;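 active = compounds whose percent inhibition of the receptor-coactivator binding signal exceeds about 50% in the single-dose screen, limit read from the data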
Target sequence (Q92731 whole entry, looked up, the tested form may be a part): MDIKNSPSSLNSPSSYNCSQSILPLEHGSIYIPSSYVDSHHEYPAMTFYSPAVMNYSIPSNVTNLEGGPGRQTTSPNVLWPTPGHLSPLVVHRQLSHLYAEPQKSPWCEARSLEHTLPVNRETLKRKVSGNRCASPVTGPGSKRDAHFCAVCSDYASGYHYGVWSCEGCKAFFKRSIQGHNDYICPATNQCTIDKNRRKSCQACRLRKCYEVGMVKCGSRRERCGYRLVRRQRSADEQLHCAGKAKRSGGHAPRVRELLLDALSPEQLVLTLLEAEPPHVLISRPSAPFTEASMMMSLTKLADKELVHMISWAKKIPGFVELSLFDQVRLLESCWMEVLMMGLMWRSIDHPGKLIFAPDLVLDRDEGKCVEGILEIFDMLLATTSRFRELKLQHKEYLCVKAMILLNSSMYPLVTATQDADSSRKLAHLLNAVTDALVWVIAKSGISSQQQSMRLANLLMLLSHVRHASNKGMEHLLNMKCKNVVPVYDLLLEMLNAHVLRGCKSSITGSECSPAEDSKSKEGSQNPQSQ
ERa coact pot: ER-alpha (human) coactivator binding potentiation; P03372; TR-FRET ERalpha-LBD/SRC-Cy5 coactivator binding, 2 h; 100 = basal binding, no effect; coactivator binding (% of control), % at 25.6 µM; 1.3% of 86,000 active; AID 639; in the data active = activity above about 200%;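 note: binding measured in presence of low estradiol as agonist stimulus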
Numbers stand for hits; n = inactive; x = no result shown; [ ] = another dose, or the depositor's remark.

SMILES	FAK blocker	ERa SRC1 inh	Smad3 FoxH1 inh	ERb coact inh	ERa coact pot
CCn1c2ccccc2c2cc(NC(=O)CSc3nnc(-c4ccc(OC)cc4)n3N)ccc21	n	68	n	n	n
CC(=O)c1ccc(NC2=C(N3CCOCC3)C(=O)c3ccccc3C2=O)cc1	n	x	x	x	x
CN(CCOc1ccc(Cl)cc1)c1ccc(S(=O)(=O)N2CCCCC2)cn1	n	n	n	n	236[fluorescence artefact?]
Cn1c(=O)cc(SCC(=O)Nc2cccnc2)c2ccccc21	n	n	n	n	264[fluorescence artefact?]
Cc1cn([C@@H]2C[C@H](O)[C@@H](COC(N)=O)O2)c(=O)[nH]c1=O	x	x	n	x	x
CC/C(=N/Nc1ccccc1)c1cnnc(-c2ccccc2)n1	n	82[fluorescence artefact?]	n	60	n
COC(=O)/C=c1/s/c(=C(/C#N)C(=O)N2CCCCC2)n(-c2ccccc2)c1=O	x	n	n	n	n
CC(C)(C)c1cc(C(c2cccnc2)N2CCN(CCO)CC2)cc(C(C)(C)C)c1O (stereo not given)	n	n	n	n	n
O=C(O)C1CCCCC1C(=O)NCCc1c[nH]c2ccccc12 (stereo not given)	n	n	n	n	n
C/C(=N\OC(=O)c1ccccc1F)c1nccs1	n	x	x	x	x
CC(=O)N(/N=C1\Sc2ccccc2C1=O)c1ccc(C)cc1C	n	n	n	n	n
CCN(CC)C(=O)C(C)OC(=O)COc1ccc(Cl)cc1C (stereo not given)	n	n	n	n	n
CC1(C)CC(=O)C=C(NC2CCCCCCC2)C1	n	95[fluorescence artefact?]	n	n	n
COc1ccc(-c2nn(C)c(=O)c3ccccc23)cc1NC(=O)Cn1nc(-c2ccccc2)c2ccccc2c1=O	n	n	n	n	290.4[fluorescence artefact?]
COc1cccc(-c2nc(-c3ccc(NC(=O)c4cccnc4)cc3)no2)c1	n	n	n	n	203[fluorescence artefact?]
O=C(CCc1ccccc1)Nc1ccc(N2CCOCC2)c(Cl)c1	n	n	n	n	n
COc1cc(C(=O)Nc2cccc(-c3nc4cc(C)ccc4o3)c2)cc(OC)c1OC	x	72[fluorescence artefact?]	n	n	252[fluorescence artefact?]
C[C@@](O)(CNS(=O)(=O)c1ccccc1)c1ccccc1	x	x	n	x	x
COc1ccc2c(c1)Cc1cc(N=[N+]([O-])c3ccc4c(c3)Cc3cc(OC)ccc3-4)ccc1-2	x	x	n	x	x
CCOC(=O)/C=C1\SCC(=O)N1CC(=O)Nc1ccc(OC)c(OC)c1	n	x	x	x	x
COc1ccc(-c2nc(-c3ccc(Br)o3)no2)cc1	n	n	n	n	n
O=C(O)CCn1cnc2c(=S)nc[nH]c21	x	x	53	x	x
O=C(O)c1cccc(N=Nc2c(S(=O)(=O)O)ccc3c2C(=O)c2ccccc2C3=O)c1O	x	x	n	x	x
Cn1c(N2CCOCC2)nc(-c2ccccc2)c1-c1ccccc1	n	x	x	x	x
Cc1nc2cccc(C(=O)NCc3ccccc3)c2o1	n	63.6	n	n	n
SMILES	FAK blocker	ERa SRC1 inh	Smad3 FoxH1 inh	ERb coact inh	ERa coact pot
c1ccc(Cc2nnc3sc(-c4ccco4)nn23)cc1	n	64[fluorescence artefact?]	n	59	n
CCOC(=O)c1[nH]c2ccc(Cl)cc2c1NC(=O)c1nonc1C	n	n	n	n	221[fluorescence artefact?]
Cn1nc(CC(=O)Nc2ccc3c(c2)CCC3)c2ccccc2c1=O	x	n	n	n	n
CC(=O)Oc1ccc(C(=O)Nc2ccc3c(c2)C(=O)N(CCC(=O)O)C3=O)cc1	n	n	n	n	709[fluorescence artefact?]
CN(C)CCCn1cnc2cc(Cl)c(Cl)cc21	x	x	n	x	x
COc1ccc(CCNC(=O)COC(=O)c2ccco2)cc1OC	n	n	n	78[fluorescence artefact?]	n
COc1ccc(-c2nnc3sc(-c4ccccc4OC)nn23)cc1	x	n	n	n	234
C[N+]1(C)CCc2cc(O)c(O)cc2[C@H]1Cc1ccc(O)c(O)c1	x	x	n	x	x
CCOC(=O)c1c(C)oc2c1c(C(c1ccncc1)N1CCOCC1)c(O)c1ccccc12 (stereo not given)	n	68[fluorescence artefact?]	n	71[fluorescence artefact?]	n
O=C(CCc1ccc(S(=O)(=O)N2CCOCC2)cc1)Nc1nc(COc2ccccc2)cs1	n	x	x	x	x
O=C(O)c1ccc([N+](=O)[O-])c(P(=O)(O)O)c1	x	x	n	x	x
COc1cc(NC(=O)c2cccs2)c(OC)cc1NC(=O)CCn1nnc2ccccc21	n	n	n	51[fluorescence artefact?]	n
CCn1nc(C)c(/C=N/NC(=O)c2ccc3c(c2)c(C)c(C)n3Cc2ccccc2)c1C	n	x	x	x	x
CCOC(=O)CCC(=O)Nc1ccccc1C(N)=O	n	53	n	n	n
Nc1nc(Nc2cccc3ccccc23)nc(C2CCCC2=O)n1 (stereo not given)	x	n	n	n	261[fluorescence artefact?]
CCCc1nc(SCC(=O)Nc2ccc(N3CCOCC3)cc2)c2ccccc2n1	n	n	n	n	n
Cc1ccc(N[C@H](c2ccccc2)c2ccc3cccnc3c2O)cc1	x	x	n	x	x
Cc1ccc2cc3cc(C(=O)NCCCN4CCc5ccccc5C4)oc3nc2c1	n	n	n	n	n
Cn1c2ccccc2c2nnc(SCc3ccc4nonc4c3)nc21	n	55[fluorescence artefact?]	n	n	n
CCn1c(C(=O)N2CCCC(C(=O)NCCc3ccc(C)cc3)C2)cc2sccc21 (stereo not given)	n	n	n	n	n
Fc1ccc(NCc2cccnc2)cc1F	n	62.5	n	n	n
